Screens deposited in PubChem by National Center for Advancing Translational Sciences (NCATS).
This is a sample that favours compounds with a hit; in the whole collection about 3% have one here.
KCNH2 3.1 block: qHTS for Inhibitors of KCHN2 3.1: Mutant qHTS | 340,000 tested, 0.95% active | activity change, % (tested at about 1.8 µM) | Potassium voltage-gated channel subfamily H member 2, brain isoform KCNH2 3.1 (human) | AID 720553, 2013 | U2OS KCNH2 3.1, thallium flux FluxOr; stronger effect = lower value;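 active = maximum activity change below -70%; inconclusive = maximum activity change from -70% to -50%; inactive = maximum activity change above -50%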;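 note: thallium influx rate constant from kinetic fluorescence after stimulation buffer; % is set by controls: 0 for no effect and ±100 for the full control effect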
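Steps: virus added to U2OS suspension (4 h, RT, dark); medium with 10% FBS added, cells plated, 37 C overnight; FluxOr/Red40 loading buffer 45 min RT; stimulation buffer, 2 min kinetic read; rate constant normalized.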
BCR signal inh: qHTS Assay to Find Inhibitors of Chronic Active B-Cell Receptor Signaling. Potency, µM (highest dose often 46.1 µM), without a hit: top-dose activity change, negative = inhibition, hits mostly inhibitors. ABC-DLBCL IkBa-CBG/CBR reporter, luminescence ratio, 4 h. 340,000 tested, 0.05% active; active = well fitted inhibition curve with a large enough effect in the signal ratio, with a control signal flat, not every such curve was filed as active; inconclusive = small, poorly fitted or top-dose-only effect, or effect the other way, or a change in a side signal; the % refers to the signal ratio;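 note: potency is the fitted concentration of half-maximal effect; plate controls were basal doxycycline-induced cells for no effect and cells given 10 µM MG132 for full effect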
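Compounds up to 46 uM were incubated four hours with TMD8 cells whose green CBG68 luciferase is fused to IkappaBalpha; red CBR luminescence normalised the signal, and concentration-effect curves were fitted to fusion, red and ratio data.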
12-LOX inh: Primary qHTS assay for inhibitors of human arachidonate 12S-lipoxygenase (ALOX12): Round 2. Polyunsaturated fatty acid lipoxygenase ALOX12 (Homo sapiens), P18054. purified 12hLO, xylenol orange hydroperoxide absorbance. Potency, µM (series often up to 108 µM), for the others: at the highest dose activity change, negative = inhibition, hits mostly inhibitors. 580,000 tested, 1.1% active. AID 1671190, 2021; active = well fitted inhibition curve with a large enough effect; inconclusive = small, poorly fitted or top-dose-only effect, or another doubt; inactive = no such curve, though single readings can be large or run the other way; note: potency is the fitted concentration of half-maximal effect; % is set by controls: 0 for no effect and ±100 for the full control effect
Target sequence (P18054 whole entry, looked up): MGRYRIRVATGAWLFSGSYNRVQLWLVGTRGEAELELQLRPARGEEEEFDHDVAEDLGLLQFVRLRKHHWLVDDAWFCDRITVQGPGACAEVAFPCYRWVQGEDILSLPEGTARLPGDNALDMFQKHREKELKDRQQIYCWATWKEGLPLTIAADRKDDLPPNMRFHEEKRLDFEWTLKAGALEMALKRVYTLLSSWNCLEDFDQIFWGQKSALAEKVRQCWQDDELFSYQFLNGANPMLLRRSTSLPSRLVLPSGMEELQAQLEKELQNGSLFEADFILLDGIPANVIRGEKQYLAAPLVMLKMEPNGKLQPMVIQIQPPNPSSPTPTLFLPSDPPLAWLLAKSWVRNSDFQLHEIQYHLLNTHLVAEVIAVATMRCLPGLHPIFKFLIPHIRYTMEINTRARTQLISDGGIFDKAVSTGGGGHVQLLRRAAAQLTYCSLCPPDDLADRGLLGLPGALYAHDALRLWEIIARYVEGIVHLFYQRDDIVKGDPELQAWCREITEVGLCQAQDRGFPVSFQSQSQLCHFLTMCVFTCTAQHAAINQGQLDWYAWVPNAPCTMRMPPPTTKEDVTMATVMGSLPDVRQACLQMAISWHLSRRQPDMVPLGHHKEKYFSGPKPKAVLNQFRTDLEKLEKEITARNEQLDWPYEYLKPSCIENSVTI
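Hydroperoxide product was detected by ferrous iron/xylenol orange as the 573 to 405 nm absorbance ratio. Arachidonic acid at 40 uM (final) was turned over for 30 min at room temperature by 150 nM human 12hLO, pH 7.0 Hepes buffer, after 15 min compound preincubation.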
hERG WT inh: qHTS for Inhibitors of KCHN2 3.1: Wildtype qHTS | Voltage-gated inwardly rectifying potassium channel KCNH2 (Homo sapiens), Q12809 | U2OS, BacMam KCNH2, thallium flux FluxOr; stronger effect = lower value | activity change, % at 1.84 µM | 340,000 tested, 0.37% active | AID 720551, 2013;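 active = maximum activity change below -70%; inconclusive = maximum activity change between -70% and -50%; inactive = maximum activity change above -50%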; note: % is set by controls: 0 for no effect and ±100 for the full control effect
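U2OS cells transduced with wild-type KCNH2 virus are loaded with FluxOr dye for 45 min, and thallium flux is measured in kinetic reads before and after stimulation buffer. Rate constants are normalized to DMSO controls.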
LDHA inh: qHTS assay for inhibitors of human lactate dehydrogenase | purified LDHA, NADH/diaphorase-resazurin fluorescence; stronger effect = lower value | activity change, % (values are at about 110 or 230 µM) | 480,000 tested, 0.15% active | AID 1347041, 2019; in the data active = activity change below about -30%; inconclusive = mostly about -25% to -30%;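 note: plate controls were DMSO wells for no effect and wells without enzyme for full effect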
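Remaining NADH was detected by diaphorase (0.133 mg/mL) converting 37 µM resazurin to fluorescent resorufin, read at 0 and 20 minutes. The preceding 5-minute room-temperature reaction used 2 nM LDHA, 0.2 mM sodium pyruvate and 0.06 mM NADH at pH 7.4.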
ClpP mod: qHTS Assay for Activators of ClpP; AID 651965, 2013; 340,000 tested, 1.9% active; purified B. subtilis ClpP, FRET peptide cleavage, 20 min; Potency, µM (doses to about 57.5 µM), inactives show top-dose activity change, negative = active; active = well fitted falling curve with a large enough effect; inconclusive = small, poorly fitted or top-dose-only effect; inactive = no such curve, though single readings can be large or run the other way; note: potency is the fitted concentration of half-maximal effect; the source files actives as falling curves though it sought activators and does not explain the sign; nearly all actives have a fitted effect of over 65% in size
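ClpP 10 microg/mL final, pH 8 Tris/KCl buffer with BSA, glycerol, Tween-20; compound pinned in; FRET-FV substrate; RT 20 min; Ex320/Em430; ΔFRET vs ADEP 5.8 microM, DMSO, no enzyme.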
Starred values were filed as active, the others as inactive; ? = inconclusive; / = no result shown; ! = not confirmed by another sample.

SMILES | KCNH2 3.1 block | BCR signal inh | 12-LOX inh | hERG WT inh | LDHA inh | ClpP mod
O=c1[nH]c(=O)n(Cc2ccccc2)c2nc(-c3ccc(Oc4ccc(F)cc4)c([N+](=O)[O-])c3)n(CCO)c12 | -86* | 25% | -12% | -28 | -1 | 6%
Cc1ccc(C)c(N2CCN(C(=O)c3ccc(CS(=O)c4ccccc4)o3)CC2)c1 (stereo not given) | / | / | ? | / | 4 | /
Cc1ccc(S(=O)(=O)Nc2ccc(Nc3ccccc3)cc2)cc1 | -2 | -6% | 18µM* | -2 | 0 | /
Cc1ccc(S(=O)(=O)N2CCCCC2)cc1C(=O)N1CCN(c2ccccn2)CC1 | -10 | 1% | -6% | -10 | -4 | 28µM*
Fc1ccc(N/N=C/c2ccccc2Cl)c(F)c1 | / | / | 3.2µM* | / | 17 | /
CCC1=C(C(=O)OC)C(c2ccccc2OC)N2C(CC(=O)NC(C)(C)C)=CSC2=N1 (stereo not given) | / | / | 42% | / | / | /
CCc1sc(C(=O)Nc2ccccc2C)cc1C | / | / | ? | / | 1 | /
Cc1c(CCC(=O)NCCCn2ccnc2)c(=O)oc2c(C)c3oc4c(c3cc12)CCCC4 | -159* | ? | / | -150* | 1 | -21%
O=C(CCc1ncc(-c2ccccc2Cl)o1)Nc1ccccc1 | / | / | -3% | / | -1 | /
O=S(=O)(Nc1nc2ccccc2nc1Nc1ccccc1)c1cccc2nsnc12 | / | / | -12% | / | 0 | /
Cc1ccccc1-n1nc(C)c2cc(C(=O)NCc3cccnc3)sc21 | 4 | ? | 3% | 1 | 0 | 28µM*
CC(C)(C)N(NC(=O)Nc1ccccc1)C(=O)c1ccccc1 | 29 | 3% | -12% | 8 | -2 | 0%
O=C(CN1C(=O)/C(=C/c2ccco2)SC1=S)Nc1ccc(O)c(C(=O)O)c1 | 4 | 2% | ? | 13 | -1 | 0%
COc1cc(C(=O)Nc2ccc3c(c2)Cc2ccccc2-3)cc(OC)c1OC | -91* | -2% | -2% | -25 | -5 | -12%
COCC1CN(C(C)=O)CC12CCN(Cc1c(C)n[nH]c1C)CC2 (stereo not given) | / | / | 33% | / | / | /
CCc1ccc(C(=O)c2cnc3ccc(OC)cc3c2N2CCOCC2)cc1 | / | / | 28µM* | / | 4 | /
c1ccc(-c2nc3ccccc3nc2N2CCOCC2)cc1 | 11 | 1% | ? | 1 | -2 | -7%
Cc1cccc(C(=O)N2C(C(=O)NCc3ccc4c(c3)OCO4)COC23CCC(C)CC3)c1 (stereo not given) | / | / | -2% | / | / | /
CN(C)CCN(Cc1ccco1)C(=O)c1oc2ccccc2c1NC(=O)COc1ccccc1 | -95* | ? | ? | -33 | 0 | -10%
CC(=O)Nc1ccc(S(=O)(=O)N2CCC(C(=O)NCCc3c[nH]c4ccccc34)CC2)cc1 | -133* | 0% | 17% | -10 | -2 | 1%
C/C=C\C=C\C(=O)N1CC2(CC(c3cccc(NC(=O)CC)c3)=NO2)C[C@H]1C(N)=O (stereo not given in full) | -12 | -7% | -9% | 3 | -1 | -2%
COc1ccccc1CNC(=O)c1ccc(N2CCCC2)c(NC(=O)Nc2cc(F)ccc2F)c1 | / | / | -27% | / | 1 | /
CC(C)C(=O)Nc1cc(S(=O)(=O)Nc2ccc(Cl)cc2)ccc1Cl | 17 | 6% | -16% | -7 | -12 | -2%
CCCc1c(O)c2ccccc2[nH]c1=O | 0 | 1% | 0% | -2 | -2 | 14µM*
NC(=O)CSC1=Nc2ccccc2C2=NC(c3ccccc3)C(=O)N12 (stereo not given) | 12 | 0% | -12% | -3 | -3 | /
c1ccc2c(C3=NNC(=NC4CCCCC4)SC3)c[nH]c2c1 | -86* | ? | ? | 4 | 1 | 0%
COc1ccc(-c2ccc(C(=O)Nc3ccc4c(c3)OCO4)c3occc23)c(C)c1 | / | / | 5% | / | -1 | 32µM*
COc1cc(CN2CCN(Cc3ccco3)CC2)cc(OC)c1 | -3 | ? | ? | -1 | -32* | /
